Inconclusive results are not listed. Active and inactive are the calls of the source. Unless noted, calls come from the whole dose curve; as a rule, active = well fitted curve in the direction sought with a large enough effect in the repeat runs; inconclusive = weak or mixed curves; inactive = no such curve, though single readings can be large; an effect the other way counts as inactive or inconclusive.
Experiments:
[1] = qHTS RealTime-Glo MT Cell Viability Assay in HEK293 cells - 24 hour (AID 1224886); note: top concentration of the series differs between compounds; nearly all actives have a fitted effect of over 50% in size
Method in brief: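 Cells + reagent dispensed (600 cells/well, HEK293) → 5 h at 37 C/5% CO2 → 23 nL compound in DMSO pinned → 40 h at 37 C → luminescence read at 0, 8, 16, 24, 32, 40 h.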

[2] = qHTS RealTime-Glo MT Cell Viability Assay in HEK293 cells - 8 hour (AID 1224887); note: top concentration of the series differs between compounds; nearly all actives have a fitted effect of over 50% in size
Method in brief: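 600 cells/well were plated with the nonlytic NanoLuc/prosubstrate reagent, pre-incubated 5 h, then given 23 nL of compound in DMSO. Incubation at 37 C for 40 h, with luminescence from viable-cell-reduced substrate read repeatedly from 0 h.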

[3] = A CellTox Green Cytotoxicity Assay to monitor cytotoxicity in HEK293 cells - 16 hour (AID 1224888); note: nearly all actives have a fitted effect of over 35% in size
Method in brief: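 HEK293 cells, 600/well, were preincubated 5 hours and then exposed to compounds at 37 C for up to 40 hours. A cell-impermeant cyanine dye staining dead-cell DNA was read by fluorescence at 0, 8, 16, 24, 32 and 40 h time points.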

[4] = qHTS RealTime-Glo MT Cell Viability Assay in HepG2 cells - 0 hour (AID 1224889); note: nearly all actives have a fitted effect of over 50% in size
Method in brief: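 Real-time, nonlytic viability: 600 HepG2 cells/well mixed with NanoLuc enzyme plus prosubstrate; 5 h settle, compound (DMSO) added by pintool; luminescence monitored over 40 h at 37 C.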

[5] = qHTS assay to identify small molecule antagonists of the estrogen receptor alpha (ER-alpha) signaling pathway using the BG1 cell line in the presence of 0.1 nM 17-beta-estradiol - cell viability counter screen (AID 1259241); note: nearly all actives have a fitted effect of over 40% in size
Method in brief: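 VM7Luc4E2, 4,000 cells/well, phenol red-free medium + 10% charcoal-stripped FBS; 24 hr plating; cpd + 0.1 nM E2 final, 22 hr 37C/5% CO2; CellTiter-Fluor 30 min, fluorescence.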

[6] = qHTS assay to identify small molecule antagonists of the androgen receptor (AR) signaling pathway using the MDA cell line in the presence of 0.5 nM R1881 - cell viability counter screen (AID 1259242); note: nearly all actives have a fitted effect of over 45% in size
Method in brief: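 MDA-kb2 cells (MMTV-luciferase, AR/GR responsive) were treated with compounds plus 0.5 nM R1881 (final) for 16 hr at 37C, 0% CO2. Viability was then read in the same wells as live-cell protease fluorescence (CellTiter-Fluor, 30 min).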

[7] = qHTS assay to identify small molecule HDAC inhibitors (AID 1259364); note: nearly all actives have a fitted effect of over 45% in size; note: potency is the fitted concentration of half-maximal effect
Method in brief: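 Wild-type HCT-116 cells, plated overnight at 37 C, exposed to compounds 2 hr at 37 C; luminogenic HDAC-Glo substrate then added 30 min at room temperature. Luminescence reports relative endogenous class I/II HDAC activity.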

[8] = qHTS assay to identify small molecule agonists of the sonic hedgehog signaling (Shh) pathway - cell viability counter screen (AID 1259366); note: nearly all actives have a fitted effect of over 50% in size
Method in brief: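 Cytotoxicity counter screen run in the same wells as the Shh reporter assay. NIH/3T3 cells carrying a Gli1 response element–driven luciferase were treated with DMSO-dissolved compounds for 24hr, and live-cell protease activity was measured with CellTiter-Fluor.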

[9] = qHTS assay to identify small molecule antagonists of the sonic hedgehog signaling (Shh) pathway - cell viability counter screen (AID 1259367); note: nearly all actives have a fitted effect of over 55% in size
Method in brief: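 Seed 3T3 Gli1-Luc cells at 2,000 per well; incubate 4 hr; add compound in DMSO, then conditioned medium; incubate at 37C with 5% CO2; add CellTiter-Fluor after 23 hr; read fluorescence 1 hr later.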

[10] = qHTS assay to identify small molecule agonists of the sonic hedgehog signaling (Shh) pathway (AID 1259368; calls by dose curve;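 note: NIH/3T3-derived 3T3Gli1-Luc cells carrying a stable Gli1-driven firefly luciferase reporter; series mostly up to about 92 µM; nearly all actives have a fitted effect of over 15% in size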)
Method in brief: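 NIH/3T3-derived 3T3Gli1-Luc cells with stably integrated Gli1-driven firefly luciferase, 2,000 cells/well, compounds added after 4 hr. Incubated 24 hr at 37C, 5% CO2; luminescence read after 30 min with luciferase reagent at room temperature.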

[11] = qHTS assay to identify small molecule antagonists of the sonic hedgehog signaling (Shh) pathway (AID 1259369; calls by dose curve; note: nearly all actives have a fitted effect of over 45% in size)
Method in brief: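 NIH/3T3-derived Gli1-Luc reporter cells plated 4 h, dosed with compound, then stimulated with conditioned medium for 24 h at 37 C. Firefly luciferase luminescence read after 30 min with detection reagent at room temperature.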

[12] = qHTS assay to identify small molecule agonists of the androgen receptor (AR) signaling pathway in the presence of an antagonist - cell viability counter screen (AID 1259379);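 note: MDA-kb2 human breast cancer cells carrying an MMTV luciferase reporter; series mostly up to about 92 µM; nearly all actives have a fitted effect of over 25% in size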
Method in brief: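 MDA-kb2 cells (MMTV-luciferase, AR/GR), 3,000/well, 5 h attachment, then 3.0 µM nilutamide (final) and compounds at 15 concentrations. Viability by CellTiter-Fluor fluorescence after 16 h at 37 °C, 0% CO2, in the reporter wells.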

[13] = qHTS assay to identify small molecule agonists of the estrogen receptor beta (ER-beta) signaling pathway - cell viability counter screen (AID 1259380); note: nearly all actives have a fitted effect of over 30% in size
Method in brief: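 ER-beta-UAS-bla HEK293T cells in medium with 2% charcoal-stripped FBS, pre-incubated 6 hr, then treated 16 hr at 37C. Cytotoxicity read in the same wells by CellTiter-Glo luminescence after 30 min at room temperature.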

[14] = target: Estrogen receptor (Homo sapiens) (UniProt P03372); test: qHTS assay to identify small molecule antagonists of the estrogen receptor alpha (ER-alpha) signaling pathway using the BG1 cell line in the presence of 0.1 nM 17-beta-estradiol (AID 1259244); note: nearly all actives have a fitted effect of over 50% in size
Sequence of Estrogen receptor (Homo sapiens) (P03372 whole entry, looked up): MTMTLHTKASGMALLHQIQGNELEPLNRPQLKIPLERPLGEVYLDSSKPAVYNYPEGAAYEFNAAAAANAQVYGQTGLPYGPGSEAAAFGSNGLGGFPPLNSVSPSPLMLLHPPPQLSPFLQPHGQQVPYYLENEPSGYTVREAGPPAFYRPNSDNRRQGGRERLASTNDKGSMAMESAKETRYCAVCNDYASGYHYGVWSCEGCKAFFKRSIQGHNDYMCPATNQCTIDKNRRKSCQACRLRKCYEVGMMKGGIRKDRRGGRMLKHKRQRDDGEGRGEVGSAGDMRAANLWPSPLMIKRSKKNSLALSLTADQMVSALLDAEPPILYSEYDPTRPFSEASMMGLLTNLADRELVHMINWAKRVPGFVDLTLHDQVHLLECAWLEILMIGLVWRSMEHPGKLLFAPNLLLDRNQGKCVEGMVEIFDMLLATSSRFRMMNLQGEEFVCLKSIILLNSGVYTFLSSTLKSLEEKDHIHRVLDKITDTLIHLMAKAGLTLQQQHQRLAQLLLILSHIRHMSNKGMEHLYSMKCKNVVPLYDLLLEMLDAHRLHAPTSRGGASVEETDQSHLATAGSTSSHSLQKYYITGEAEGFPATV
Method in brief: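 VM7Luc4E2 cells (endogenous full-length ER-alpha, 4×ERE-luciferase), kept 5 days in phenol red-free, charcoal-stripped FBS medium; 4,000 cells/well. Compounds added with 0.1 nM (final) 17beta-estradiol, 22 hr at 37C; luminescence read with ONE-Glo after 30 min.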

[15] = target: Estrogen receptor beta (Homo sapiens) (UniProt Q92731); test: qHTS assay to identify small molecule antagonists of the estrogen receptor beta (ER-beta) signaling pathway (AID 1259378; active = well fitted inhibition curve with a large enough effect in the signal ratio in the repeat runs, not every such curve was filed as active; the % refers to the signal ratio)
Sequence of Estrogen receptor beta (Homo sapiens) (Q92731 whole entry, looked up): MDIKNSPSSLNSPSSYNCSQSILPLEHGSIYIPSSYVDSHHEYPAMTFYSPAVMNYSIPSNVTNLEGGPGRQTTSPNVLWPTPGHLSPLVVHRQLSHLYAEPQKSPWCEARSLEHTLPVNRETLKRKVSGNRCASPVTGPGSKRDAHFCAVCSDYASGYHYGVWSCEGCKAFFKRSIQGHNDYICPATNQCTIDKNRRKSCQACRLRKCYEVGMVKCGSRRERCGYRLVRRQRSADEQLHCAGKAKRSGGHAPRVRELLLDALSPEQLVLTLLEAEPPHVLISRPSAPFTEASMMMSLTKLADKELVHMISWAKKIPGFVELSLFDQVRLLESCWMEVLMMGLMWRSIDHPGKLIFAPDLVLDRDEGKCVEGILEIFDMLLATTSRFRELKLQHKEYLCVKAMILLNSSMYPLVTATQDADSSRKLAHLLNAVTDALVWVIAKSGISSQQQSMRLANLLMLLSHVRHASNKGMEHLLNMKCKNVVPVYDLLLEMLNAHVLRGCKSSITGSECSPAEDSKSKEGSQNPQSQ
Method in brief: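 ER-beta-UAS-bla HEK293T cells in 2% charcoal-stripped FBS medium treated with compound plus 1nM final 17-beta-estradiol for 16 hr at 37C. Beta-lactamase reporter read by FRET substrate fluorescence after 2 hours at room temperature.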

[16] = qHTS assay to identify small molecule HDAC inhibitors - cell viability counter screen (AID 1259365)
Method in brief: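 Luminescence from CellTiter-Glo, developed 30min at room temperature, reports viability of wild-type HCT-116 cells treated 2hr with compounds at 37 C and 5% CO2 after overnight plating.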

[17] = target: Estrogen receptor beta (Homo sapiens) (UniProt Q92731); test: qHTS assay to identify small molecule agonists of the estrogen receptor beta (ER-beta) signaling pathway (AID 1259377; active = well fitted activation curve with a large enough effect in the signal ratio in the repeat runs, not every such curve was filed as active; the % refers to the signal ratio)
Method in brief: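 HEK293T ER-beta-UAS-bla; 2% charcoal-stripped FBS; cells pre-incubated 6 hr, compound 16 hr, 37C/5% CO2; LiveBLAzer B/G FRET substrate 2 h RT; fluorescence intensity read.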

[18] = A CellTox Green Cytotoxicity Assay to monitor cytotoxicity in HepG2 cells - 8 hour (AID 1224890); note: nearly all actives have a fitted effect of over 45% in size
Method in brief: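 HepG2 cells, 600/well, preincubated 5 h with CellTox Green dye, then exposed to Tox21 compounds in DMSO at 37 C for up to 40 h. Dead-cell DNA fluorescence read at the indicated time point.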

[19] = qHTS assay to identify small molecule phospholipidosis (PLD) inducers (AID 1259344; active = well fitted curve in the direction sought with a large enough effect; an effect the other way counts as inactive or inconclusive)
Method in brief: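 Quantitative HTS in HepG2: compound plus LipidTOX Red dye for 24 h, paraformaldehyde fixation with Hoechst 33342, widefield high-content imaging; amiodarone as positive and DMSO as negative control.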

[20] = target: Androgen receptor (Homo sapiens) (UniProt P10275); test: qHTS assay to identify small molecule antagonists of the androgen receptor (AR) signaling pathway using the MDA cell line in the presence of 0.5 nM R1881 (AID 1259243); note: nearly all actives have a fitted effect of over 50% in size
Sequence of Androgen receptor (Homo sapiens) (P10275 whole entry, looked up): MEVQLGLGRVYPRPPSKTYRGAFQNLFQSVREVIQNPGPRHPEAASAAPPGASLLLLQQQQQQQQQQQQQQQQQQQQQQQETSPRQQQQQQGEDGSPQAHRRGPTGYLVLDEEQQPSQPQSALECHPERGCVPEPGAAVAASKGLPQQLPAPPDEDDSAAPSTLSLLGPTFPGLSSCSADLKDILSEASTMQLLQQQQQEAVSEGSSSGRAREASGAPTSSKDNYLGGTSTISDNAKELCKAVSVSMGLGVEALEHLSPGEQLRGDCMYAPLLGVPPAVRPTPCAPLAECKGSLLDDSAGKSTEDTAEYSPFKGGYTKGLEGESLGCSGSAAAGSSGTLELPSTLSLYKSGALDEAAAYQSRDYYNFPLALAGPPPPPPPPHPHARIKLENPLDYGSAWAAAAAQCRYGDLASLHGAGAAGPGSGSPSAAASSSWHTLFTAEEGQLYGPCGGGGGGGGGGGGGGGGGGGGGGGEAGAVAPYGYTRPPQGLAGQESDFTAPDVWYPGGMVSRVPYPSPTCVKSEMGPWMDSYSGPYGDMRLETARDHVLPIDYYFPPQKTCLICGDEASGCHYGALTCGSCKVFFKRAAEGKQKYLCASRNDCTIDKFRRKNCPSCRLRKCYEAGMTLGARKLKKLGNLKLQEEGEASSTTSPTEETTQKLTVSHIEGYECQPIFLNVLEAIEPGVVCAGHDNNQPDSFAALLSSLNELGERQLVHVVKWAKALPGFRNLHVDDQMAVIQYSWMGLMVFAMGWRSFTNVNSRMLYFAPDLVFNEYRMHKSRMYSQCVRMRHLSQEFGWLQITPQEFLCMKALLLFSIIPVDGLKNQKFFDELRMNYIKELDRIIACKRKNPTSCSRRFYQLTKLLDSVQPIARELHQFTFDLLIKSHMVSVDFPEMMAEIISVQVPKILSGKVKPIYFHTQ
Method in brief: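 MDA-kb2 cells (MMTV-luciferase, responsive to AR and GR) at 3,000/well, rested 5 h at 37C, 0% CO2, then given compounds plus 0.5 nM R1881 (final) for 16 hr. Luciferase read with ONE-Glo after 30 min at room temperature.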

Measured: Potency

CCC(=O)CC
inactive: [1] | [2] | [3] | [4] | [5] | [6] | [7] | [8] | [9] | [10] | [11] | [12] | [13]

CC/C=C\CCOC(=O)c1ccccc1O
inactive: [1] | [2] | [3] | [4] | [5] | [6] | [14] | [8] | [9] | [10] | [11] | [15] | [12] | [13]
active: [7] 15.4 µM

CCCC(CC)c1ccccc1 (stereo unspecified)
inactive: [1] | [2] | [3] | [4] | [5] | [6] | [14] | [7] | [16] | [8] | [9] | [10] | [11] | [17] | [15] | [12] | [13]

CC(C)OC(=O)OCOP(=O)(CO[C@H](C)Cn1cnc2c(N)ncnc21)OCOC(=O)OC(C)C
inactive: [1] | [2] | [3] | [4] | [18] | [6] | [14] | [19] | [7] | [16] | [9] | [10] | [11] | [17] | [15] | [12] | [13]

CO[C@@]1(NC(=O)Cc2cccs2)C(=O)N2C(C(=O)O)=C(COC(N)=O)CS[C@@H]21
inactive: [1] | [2] | [3] | [18] | [5] | [6] | [14] | [19] | [7] | [16] | [8] | [9] | [10] | [11] | [12] | [13]

O=C(CCCl)NCCc1ccccc1
inactive: [1] | [2] | [3] | [18] | [5] | [6] | [20] | [14] | [7] | [9] | [10] | [11] | [17] | [12] | [13]

CCCC(=O)Nc1ccc(OCC(O)CNC(C)C)c(C(C)=O)c1 (stereo unspecified)
inactive: [1] | [2] | [3] | [4] | [18] | [6] | [14] | [19] | [7] | [16] | [8] | [9] | [10] | [11] | [15] | [12] | [13]

CCN(CC)CCN
inactive: [1] | [2] | [3] | [18] | [5] | [6] | [14] | [7] | [16] | [8] | [9] | [10] | [11] | [17] | [15] | [12]
